Experimental data: PubChem BioAssay AID902 (National Center for Advancing Translational Sciences (NCATS), 2007)
The campaign covered roughly 130,000 compounds. About 1,900 (1.5%) were called active. Roughly 5% stayed inconclusive and do not appear here. Only a selection was taken, and actives are over-represented in it overall. Values without a mark were called inactive. Calls come from the whole dose curve; as a rule, active = well fitted cell-killing curve with a large enough effect; inconclusive = small, poorly fitted or top-dose-only effect; inactive = no such curve, though single readings can be large or run the other way.

test: qHTS Screen for Compounds that Selectively Target Cancer Cells with p53 Mutations: Cytotoxicity of p53ts Cells at the Nonpermissive Temperature; conditions: H1299-p53A138V viability at 39C, ATP luminescence, 24 h; series mostly up to 46.1 µM; activity change, negative = cell killing: at the top concentration; note: nearly all actives have a fitted effect of over 55% in size
From the text: NIH Chemical Genomics Center [NCGC] NIH Molecular Libraries Screening Centers Network [MLSCN] MLSCN Grant: 1 X01 MH079844-01 Assay Submitter (PI): Dr. SUN, YI, University of Michigan NCGC Assay Overview: Synthetic Lethal Screen for Compounds to Kill Cancer Cells with p53 Mutation. Tumor suppressor gene p53 serves as a major cellular barrier against tumorigenesis. […] The goal of this screening is to identify small molecule probes that selectively kill cancer cells with mutations in p53. This screening was carried out using two lines of H1299 lung cancer cells. The H1299-p53 A138V line express a temperature sensitive p53 mutant (p53ts) in which the mutant p53 protein (A138V) is in the mutant confirmation when grown at 39C (the nonpermissive temperature) and in the wild type conformation when grown at 32C (the permissive temperature). A H1299-neo line (p53 null) grown at both 39C and 32C were used as counter-screens to filter out false positive associated with temperature shifting. The small molecular compounds that selectively target mutant p53-containing cancer cells were selected as candidate probes for further study. A cytotoxicity assay based on the measurement of ATP contents in cells was used in this screen. Concentration-responses of all the compounds in the library collection were determined in qHTS using the cell lines and temperature conditions as above.
NCGC Assay Protocol Summary: Both the H1299-p53A138V and H1299-neo cell lines were provided by Dr.Yi Sun, a PI at the University Michigan. The cells were maintained and cultured at 37C. The resuspended frozen cells were used to plate the cells in the 1536-well assay plates at a density of 600 cells per well in 5 ul medium. The assay plates with the cells were incubated at 37C for 16 to 30 hours before the experiments. The library compounds in DMSO solution were added to the cells in assay plates and incubated 24 hours at 39C (for mutant p53 conformation) or 32C (for normal p53 conformation as control). An ATP_lite assay kit (PerkinElmer) was used to determine the cell viability. Tomaxifen (100uM) was used as the positive control for cell killing. Data were normalized to the controls for basal activity (DMSO only) and 100% killing (100uM tamoxifen). AC50 values were determined from concentration-response data modeled with the standard Hill equation. P53 assay protocol: 1. Reagent; 5 uL H1299-p53A138V or H1299-neo cell cells/well 2. Time; overnight; 37C incubation 3. Compounds; 23 nL; 5.9 nM to 46 uM 4. Controls; 23 nL; Tamoxifen 100 uM 5. Time; 24 hr; 39C incubation 6. Reagent; 3 uL; ATP_Lite reagent 7. Time; 20 min; Room Temperature 8. Detection; Luminescence; Viewlux plate reader Keywords: p53, synthetic lethal, cancer, cell viability, cytotoxicity, H1299 cell line, luminescence, MLSMR, MLSCN, NIH Roadmap, qHTS, NCGC
% is set by controls: 0 for no effect and ±100 for the full control effect; potency is the fitted concentration of half-maximal effect.

Compound	Potency	activity change, negative = cell killing
CN(C)C(=O)Oc1cc(OC(=O)N(C)C)cc(C(O)CNC(C)(C)C)c1 (stereo not given)		-8.98%
COc1cc(C(c2c(O)c3ccccc3oc2=O)c2c(C)n(C)n(-c3ccccc3)c2=O)ccc1O (stereo not given)		21.9%
CCCCN1C2CCC1CC(OC(c1ccc(F)cc1)c1ccc(F)cc1)C2 (stereo not given)	12.6 µM (active)	
C[C@@]12CCC3C(CC[C@@H]4CC(O)CC[C@@]34C)C1CCC2O (stereo not given in full)		7.74%
Cn1c(O)c(C=NCCN2CCNCC2)c(=O)n(C)c1=O		22.6%
CCN(CC)CCn1ncc2c(N)ncnc21		-0.868% [at 9.22 µM]
NCCc1c[nH]c2ccc(O)cc12	inactive	
c1csc(CN2CC3(CCNCC3)C2)n1		7%
Cc1nnc(NC(=O)c2cccn(Cc3cccc(F)c3)c2=O)s1		-3.63%
CC[C@@H]1CN2CC[C@@H]1C[C@H]2[C@H](O)c1ccnc2ccc(OC)cc12		-2.09%
CN1C2CC3CC1C(O3)C2O (stereo not given)		9.45%
CC[C@@](O)(C(=O)O)c1cc2n(c(=O)c1CO)Cc1cc3ccccc3nc1-2		11.1% [at 9.22 µM]
Cc1cccc(Cn2cccc(C(=O)Nc3ccc4c(c3)OCCO4)c2=O)c1		-14.4%
C[C@]12CC[C@H](O)C[C@@H]1CC[C@H]1[C@H]2CC[C@]2(C)C(=O)CC[C@@H]12	inactive	
CC(C)(c1ccc(OC[C@@H]2CO2)cc1)c1ccc(OC[C@H]2CO2)cc1	12.6 µM (active)	
O=C(N/N=C/c1c(O)n(Cc2ccccc2)c(=O)[nH]c1=O)c1ccccc1		-16%
O=C1C2CCN(CC2)C1(CO)CO	inactive	
COc1ccc(NC(=O)Nc2cccc3cccnc23)cc1	15.8 µM (active)	
CC(C)(O)/C=C\C(=O)[C@](C)(O)[C@H]1[C@H](O)C[C@]2(C)[C@@H]3CC=C4[C@@H](C=C(O)C(=O)C4(C)C)[C@]3(C)C(=O)C[C@@]12C		-1.33% [at 9.22 µM]
C[C@@]1([C@@H](NP(=O)(c2ccccc2)c2ccccc2)c2ccccc2)C[C@H]1CCO		-4.77%

Compound	Potency	activity change, negative = cell killing
N#Cc1c(Cl)c(Cl)c(Cl)c(C#N)c1Cl	6.31 µM (active)	
CC(C)Oc1ccc(NC(=O)c2cc3ccccc3o2)cc1	6.31 µM (active)	
Cc1ccc(-n2c(/C=C/c3cccc(C(F)(F)F)c3)nc3ccccc3c2=O)cc1		-23.3%
CCC(C)C(=O)O[C@@H]1C[C@@]2(C)C(c3ccoc3)OC(=O)CC23OC2(C)O[C@@]14[C@@]1(C)C(CC(=O)OC)C5(C)CC1(O)C(O)(C5OC(=O)C1(C)OC1C)C(OC(C)=O)[C@@]34O2 (stereo not given in full)		0.427%
Fc1ccc(C(OCCN2CCN(C/C=C\c3ccccc3)CC2)c2ccc(F)cc2)cc1	31.6 µM (active)	
C/C(=C\C=C/[C@@H](C)C(=O)O)[C@H]1CN[C@H](C(=O)O)[C@@H]1CC(=O)O		-2.1%
CCN(CC)c1ccc(C2C(C(N)=O)=C(C)Nc3nc(SCc4ccccc4)nn32)cc1 (stereo not given)		26.9%
Cc1ccc(N2C(=O)NC(=O)C(CCc3ccncc3)(Cc3cccc(Cl)c3Cl)C2=O)cc1 (stereo not given)		31.4%
O=C(NC(c1ccc(Cl)cc1)P(=O)(Oc1ccccc1)Oc1ccccc1)OCc1ccccc1 (stereo not given)		10.7%
Cn1cc(/C=C/c2nc3ccccc3c(=O)n2-c2ccccc2)c2ccccc21		1.73%
C=CCSSCC=C		-2.47%
COc1ccc(C2Oc3c(I)c(OC)cc(OC)c3CC2O)cc1OC (stereo not given)		-12.1%
CCN1C[C@]2(C)CC[C@H](O)[C@@]34[C@@H]5CC6[C@@H](OC)C[C@@](O)([C@@H]5[C@@H]6O)[C@H](C[C@@H]23)[C@H]14		1.08% [at 20.6 µM]
O=C(Nc1ccc(Cl)cc1C(=O)c1ccccc1)c1cc(Cl)cc(Cl)c1		-11.9%
Clc1ccc(C(c2ccc(Cl)cc2)n2cc[n+](C[C@@H](OCc3ccc(Cl)cc3Cl)c3ccc(Cl)cc3Cl)c2)cc1	15.8 µM (active)	
CC1=CC(=O)C2=C(C)C[C@H](O)[C@H]3[C@H](C)C(=O)O[C@@H]3C12 (stereo not given in full)		3.03%
CC(=O)OC1C2CCC3C1(CC(O)[C@@]1(O)[C@@H](CC(O)C1(C)C)[C@]3(C)O)C[C@@]2(C)O (stereo not given in full)		-10.4%
Clc1ccc([C@@H]2C[C@H]3CC[C@@H]2N3)cn1		-3.71%
COc1cc2c(cc1OC)[C@@H]1C(=O)c3ccc(O)c(CC=C(C)C)c3OC1CO2 (stereo not given in full)		-2.98%
CC(C)(Cc1c[nH]c2ccc(Cl)cc12)NCCOc1ccccc1OCC1CC1	25.1 µM (active)	
